# Out of some 5,500 compounds screened, about 2,000 (36%) were called active. Another 18% or so got no clear call; they are omitted. This is one part of the list. A number with no mark means an inactive call. Cut-off read from the data, not from the text of the source: active = normalized growth mostly below about 0.91 (no sharp cut-off); inconclusive = no clear call, values can overlap the other calls; inactive = mostly above about 0.92.
# Test: chemical genetic growth profiling, strain panel (AID 1159580);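 note: tested at 20 µM; growth read once vehicle control cultures reached saturation at 30 °C; 1 = growth at the plate median or of vehicle wells; lower values mean less growth of the strain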
# Conditions: S. cerevisiae deletion strains, growth OD
# [1] = locus YAL013W, strain DEP1, active compounds read low
# [2] = locus YHR030C, strain SLT2, active compounds read low
# [3] = locus YJR075W, strain HOC1, active compounds read low
# [4] = locus YNL153C, strain GIM3, active compounds read low
compound,measurement,setting,value
CNCCCC1c2ccccc2C=Cc2ccccc21,normalized growth,[1],0.989
same,normalized growth,"locus YAL040C, strain CLN3, active compounds read low",1.08
same,normalized growth,"locus YCL061C, strain MRC1 (second series), active compounds read low",1
same,normalized growth,"locus YDR363W, strain ESC2, active compounds read low",1.03
same,normalized growth,"locus YER002W, strain NOP16, active compounds read low",1.01
same,normalized growth,[2],0.974
same,normalized growth,"locus YHR079C, strain IRE1, active compounds read low",0.965
same,normalized growth,"locus YJL095W, strain BCK1, active compounds read low",0.959
same,normalized growth,"locus YJR066W, strain TOR1, active compounds read low",0.954
same,normalized growth,[3],0.985
same,normalized growth,"locus YLR113W, strain HOG1, active compounds read low",0.956
same,normalized growth,"locus YMR307W, strain GAS1, active compounds read low",1
same,normalized growth,[4],1.02
same,normalized growth,"locus YNL175C, strain NOP13, active compounds read low",1.01
same,normalized growth,"locus YNL183C, strain NPR1, active compounds read low",0.924
same,normalized growth,"locus YNL197C, strain WHI3, active compounds read low",1.02
same,normalized growth,"locus YNL224C, strain SQS1, active compounds read low",1.06
same,normalized growth,"locus YOR083W, strain WHI5 (second series), active compounds read low",1.04
same,normalized growth,"locus YOR231W, strain MKK1, active compounds read low",0.976
same,normalized growth,"locus YPL055C, strain LGE1, active compounds read low",1
same,normalized growth,"locus YPL256C, strain CLN2, active compounds read low",0.945
C=Cc1c(SC)sc(C(=O)O)c1C,normalized growth,[1],0.869 (active)
same,normalized growth,"locus YBR229C, strain ROT2, active compounds read low",0.766 (active)
same,normalized growth,"locus YCL061C, strain MRC1, active compounds read low",0.746 (active)
same,normalized growth,"locus YDL101C, strain DUN1, active compounds read low",0.705 (active)
same,normalized growth,"locus YDL134C, strain PPH21, active compounds read low",1.01
same,normalized growth,"locus YDR150W, strain NUM1, active compounds read low",0.869
same,normalized growth,"locus YEL061C, strain CIN8, active compounds read low",0.999
same,normalized growth,"locus YGR078C, strain PAC10, active compounds read low",0.794 (active)
same,normalized growth,[2],1.05
same,normalized growth,"locus YHR087W, strain rtc3, active compounds read low",0.761 (active)
same,normalized growth,"locus YJL187C, strain SWE1, active compounds read low",1.05
same,normalized growth,"locus YJR043C, strain POL32, active compounds read low",0.807 (active)
same,normalized growth,[3],0.636 (active)
same,normalized growth,"locus YLR039C, strain RIC1, active compounds read low",0.795
same,normalized growth,"locus YLR058C, strain SHM2 (second series), active compounds read low",0.889 (active)
same,normalized growth,"locus YLR085C, strain ARP6, active compounds read low",1.05
same,normalized growth,"locus YLR262C, strain YPT6, active compounds read low",0.776 (active)
same,normalized growth,"locus YML094W, strain GIM5, active compounds read low",1.01
same,normalized growth,"locus YMR219W, strain ESC1, active compounds read low",0.804 (active)
same,normalized growth,"locus YMR263W, strain SAP30, active compounds read low",0.869 (active)
same,normalized growth,"locus YNL128W, strain TEP1, active compounds read low",1.04
same,normalized growth,[4],0.771 (active)
same,normalized growth,"locus YNL298W, strain CLA4 (second series), active compounds read low",1.02
same,normalized growth,"locus YNL322C, strain KRE1, active compounds read low",0.865 (active)
same,normalized growth,"locus YNR030W, strain Alg12, active compounds read low",0.979
same,normalized growth,"locus YOL006C, strain TOP1, active compounds read low",1.07
same,normalized growth,"locus YPL241C, strain CIN2, active compounds read low",0.966
same,normalized growth,"locus YPR135W, strain CTF4, active compounds read low",1.1
